The values that follow come from PubChem BioAssay (EPA / NIEHS).

Assay [1] has as its target Peroxisome proliferator-activated receptor gamma (Homo sapiens) (UniProt P37231). The experiment in a line: OT_PPARg_PPARgSRC1_0480: Odyssey Thera (OT) 8-hour Protein-Complementation Assay for Peroxisome Proliferator-activated Receptor Gamma / SRC-1 Co-activator (AID 2283387; active means hit-call score of the fitted dose curve at least 0.9, where 1 is the maximum;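 further: nuclear to cytoplasmic split Venus YFP fluorescence ratio reporting PPARg SRC-1 interaction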). The gist of the method:
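Protein-fragment complementation in HEK293T: Venus YFP halves (residues 1-158, 159-239, mutated to IFP1/IFP2) fused to PPARg/SRC-1. 8 h exposure; N/C ratio at 488 nm; DMSO negative control.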

For assay [2] the target is unchanged. The experiment in a line: OT_PPARg_PPARgSRC1_1440: Odyssey Thera (OT) 24-hour Protein-Complementation Assay for Peroxisome Proliferator-activated Receptor Gamma/ SRC-1 Co-activator (AID 2283388; active means hit-call score of the fitted dose curve at least 0.9, where 1 is the maximum;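 further: nuclear to cytoplasmic ratio of reconstituted Venus YFP fluorescence in fixed imaged cells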). The gist of the method: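 Protein-fragment complementation between PPARg and coactivator SRC-1 was measured by fluorescence imaging in transiently transfected HEK293T cells after 24 h treatment. Signal was quantified as N/C ratio in the 488 nm channel, with DMSO as negative control.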

The target in assay [3] is Retinoic acid receptor RXR-alpha (Homo sapiens) (UniProt P19793). In words: OT_NURR1_NURR1RXRa_1440: Odyssey Thera (OT) 24-hour HEK293T Protein Complementation Assay for Nurr1/retinoid X receptor (RXR) (AID 2283386; active means hit-call score of the fitted dose curve at least 0.9, where 1 is the maximum). The gist of the method:
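Fluorescence PCA read-out; HEK293T; 24 h post-dose; bait/prey fused to reporter fragments; gain-of-signal fit vs DMSO negative control.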

A short description of assay [4]: CEETOX_H295R_OHPREG: CeeTox H295R High-throughput Steroidogenesis Assay for OH-Pregnenolone (OHPREG) (AID 2283434). Conditions: actives raise or lower the signal. The gist of the method: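 Secreted 17alpha-hydroxypregnenolone measured by HPLC-MS/MS after liquid-liquid extraction. Human adrenal H295R cells received 48 h forskolin (10 uM) stimulation before 48 h chemical exposure at 0.1% final DMSO; MTT viability in same wells; bidirectional fit against DMSO.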

The nature of assay [5]: CEETOX_H295R_ANDR: CeeTox H295R High-throughput Steroidogenesis Assay for Androstenedione (ANDR) (AID 2283436). Conditions: actives raise or lower the signal. The gist of the method:
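Medium from 48 h chemical-treated H295R adrenal cells was extracted with MTBE and androstenedione measured by LC-MS/MS. Activity was fit in both directions relative to DMSO. Cytotoxic concentrations were re-tested after dilution until MTT viability reached ≥70%.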

A short description of assay [6]: CEETOX_H295R_PROG: CeeTox H295R High-throughput Steroidogenesis Assay for Progesterone (PROG) (AID 2283442). The conditions noted are these: actives raise or lower the signal. The gist of the method:
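Steps: seed H295R cells and let them adhere overnight; prime 48 h with 10 uM forskolin; dose with compound in DMSO at 0.1% final for 48 h; extract medium steroids with MTBE; measure progesterone by LC-MS/MS. MTT viability was run in the same wells.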

Read-out in assay [7]: Tumor necrosis factor receptor superfamily member 6 (Homo sapiens) (UniProt P25445)
In words: LTEA_HepaRG_FAS: Life Technologies and Expression Analysis (LTEA) Assay for Fas cell surface death receptor (FAS) using HepaRG (AID 2283447). Conditions: mRNA level, 48 h; actives raise or lower the signal. The gist of the method:
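FAS transcript level was measured by TaqMan qRT-PCR against three housekeeping genes after 48 h chemical exposure. Cells were HepaRG, 0.5% DMSO vehicle, with a top concentration of 100 uM and half-log dilutions over eight points, in duplicate.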

Read-out in assay [8]: Fatty acid synthase (Homo sapiens) (UniProt P49327)
In words: LTEA_HepaRG_FASN: Life Technologies and Expression Analysis (LTEA) Assay for Fatty Acid Synthase (FASN) using HepaRG (AID 2283448). The conditions noted are these: mRNA level, 48 h; actives raise or lower the signal. The gist of the method: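 HepaRG, 48 h exposure, 8-pt half-log series top 100 uM, 0.5% DMSO vehicle, duplicates. Readout: FASN transcript by Fluidigm qRT-PCR; housekeeping-normalized; bidirectional curve fit vs DMSO baseline.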

Read-out in assay [9]: Cyclin D2 (CCND2), CCND2 (gene 894)
The experiment in a line: LTEA_HepaRG_CCND2: Life Technologies and Expression Analysis (LTEA) Assay for Cyclin D2 (CCND2) using HepaRG (AID 2283449). The conditions noted are these: mRNA level, 48 h; actives raise or lower the signal. The gist of the method:
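CCND2 transcript levels, quantified by qRT-PCR and normalised to three housekeeping genes, were fitted bidirectionally against 0.5% DMSO. HepaRG cultures were dosed 48 h in duplicate with an 8-point half-log series up to 100 uM.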

Read-out in assay [10]: Cyclin Dependent Kinase Inhibitor 1A (CDKN1A), CDKN1A (gene 1026)
In words: LTEA_HepaRG_CDKN1A: Life Technologies and Expression Analysis (LTEA) Assay for Cyclin Dependent Kinase Inhibitor 1A (CDKN1A) using HepaRG (AID 2283450). The conditions noted are these: mRNA level, 48 h; actives raise or lower the signal. The gist of the method: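 Read-out is CDKN1A mRNA by TaqMan qRT-PCR, normalized to three housekeeping genes and fitted in both directions against the DMSO baseline. Human HepaRG cells were treated 48 h with test chemicals up to 100 uM in half-log steps, 0.5% DMSO.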

Read-out in assay [11]: Cyclin D1 (CCND1), CCND1 (gene 595)
The experiment in a line: LTEA_HepaRG_CCND1: Life Technologies and Expression Analysis (LTEA) Assay for Cyclin D1 (CCND1) using HepaRG (AID 2283451). The conditions noted are these: mRNA level, 48 h; actives raise or lower the signal. The gist of the method: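 HepaRG plated 48 h, medium switched to serum-free induction medium, chemicals added in duplicate (top 100 uM, half-log steps, 0.5% DMSO) for 48 h, cells lysed, RNA measured by TaqMan qRT-PCR.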

Read-out in assay [12]: catalase (CAT), CAT (gene 847)
The experiment in a line: LTEA_HepaRG_CAT: Life Technologies and Expression Analysis (LTEA) Assay for catalase (CAT) using HepaRG (AID 2283452). Conditions: mRNA level, 48 h; actives raise or lower the signal. The gist of the method: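 Expression of CAT was quantified by TaqMan qRT-PCR with ACTB/GAPDH/POLR2A normalization after 48 h chemical exposure of HepaRG. Eight-point half-log series, top 100 uM, in 0.5% DMSO; gain or loss fitted against vehicle.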

Read-out in assay [13]: flavin-containing dimethylaniline monooxygenases 3 (FMO3), FMO3 (gene 2328)
In words: LTEA_HepaRG_FMO3: Life Technologies and Expression Analysis (LTEA) Assay for flavin-containing dimethylaniline monooxygenases 3 (FMO3) using HepaRG (AID 2283453).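 On AC50: differentiated human HepaRG liver cells in serum-free induction medium; FMO3 transcript by TaqMan qRT-PCR normalized to ACTB GAPDH and POLR2A.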 Conditions: mRNA level, 48 h; actives raise or lower the signal. The gist of the method: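 Eight-point concentration-response in serum-free HepaRG cultures (top 100 uM, 0.5% DMSO, 48 h). Read-out: FMO3 mRNA level normalized to three endogenous control genes, fitted bidirectionally versus vehicle.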

Read-out in assay [14]: Cytochrome P450 (CYP1A1), CYP1A1 (gene 1543)
In words: LTEA_HepaRG_CYP1A1: Life Technologies and Expression Analysis (LTEA) Assay for Cytochrome P450 (CYP1A1) using HepaRG (AID 2283454). Conditions: mRNA level, 48 h; actives raise or lower the signal. The gist of the method:
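HepaRG, 48 h post-plating switched to serum-free induction medium; 8-pt conc-response (top 100 uM, half-log, 0.5% DMSO), duplicates, 48 h. Lysis in RLT, TaqMan qRT-PCR for CYP1A1; gain or loss vs DMSO.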

Read-out in assay [15]: CFLAR gene, CFLAR (gene 8837)
In words: LTEA_HepaRG_CFLAR: Life Technologies and Expression Analysis (LTEA) Assay for CFLAR gene using HepaRG (AID 2283455). The conditions noted are these: mRNA level, 48 h; actives raise or lower the signal. The gist of the method: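 Transcript level by qRT-PCR (normalized to ACTB, GAPDH and POLR2A) after 48 h chemical exposure of HepaRG cells, top concentration 100 uM with half-log steps, 0.5% DMSO vehicle, duplicates; fitted bidirectionally against DMSO baseline.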

Assay [16] is described as follows: CEETOX_H295R_11DCORT: CeeTox H295R High-throughput Steroidogenesis Assay for 11-Deoxycortisol (11DCORT) (AID 2283432). The conditions noted are these: actives raise or lower the signal. The gist of the method:
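Adrenal carcinoma line H295R, run per OECD 456 with minor changes, was forskolin-stimulated (10 uM, 48 h) before a 48 h chemical exposure at 0.1% DMSO. Secreted 11-deoxycortisol was quantified by HPLC-MS/MS.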

Assay [17] is described as follows: CEETOX_H295R_CORTIC: CeeTox H295R High-throughput Steroidogenesis Assay for Corticosterone (CORTIC) (AID 2283437). Conditions: actives raise or lower the signal. The gist of the method:
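Medium corticosterone was quantified by tandem mass spectrometry following 48 hours of chemical exposure (0.1% DMSO) in human H295R cells previously stimulated 48 hours with 10 uM forskolin. Viability checked by MTT; chemicals diluted and retested when viability fell below 70%.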

Assay [18] is described as follows: CEETOX_H295R_CORTISOL: CeeTox H295R High-throughput Steroidogenesis Assay for Cortisol (AID 2283438).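 Further: cortisol secreted into medium quantified by LC-MS/MS.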 Conditions: actives raise or lower the signal. The gist of the method: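 Read-out: cortisol in culture medium by reverse-phase C18 HPLC with ESI-positive tandem MS, after MTBE liquid-liquid extraction. Cells: human adrenal H295R, forskolin-primed (10 uM, 48 h) before 48 h chemical exposure in 0.1% DMSO.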

A short description of assay [19]: CEETOX_H295R_DOC: CeeTox H295R High-throughput Steroidogenesis Assay for DOC (AID 2283439). The conditions noted are these: actives raise or lower the signal. The gist of the method: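 Human adrenocortical H295R cells, passages up to 10, received 10 uM forskolin for 48 h before chemical addition. After another 48 h exposure in 0.1% DMSO, secreted DOC was measured by LC-MS/MS, with gain or loss fitted against DMSO controls.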

Inconclusive results are not listed. Activity calls are given as the source filed them. How the source made its calls, unless noted: active means hit-call score of the fitted dose curve at least 0.9, where 1 is the maximum; inactive means score below 0.9.

Sequence of Retinoic acid receptor RXR-alpha (Homo sapiens) (P19793 whole entry, looked up, the tested form may be a part): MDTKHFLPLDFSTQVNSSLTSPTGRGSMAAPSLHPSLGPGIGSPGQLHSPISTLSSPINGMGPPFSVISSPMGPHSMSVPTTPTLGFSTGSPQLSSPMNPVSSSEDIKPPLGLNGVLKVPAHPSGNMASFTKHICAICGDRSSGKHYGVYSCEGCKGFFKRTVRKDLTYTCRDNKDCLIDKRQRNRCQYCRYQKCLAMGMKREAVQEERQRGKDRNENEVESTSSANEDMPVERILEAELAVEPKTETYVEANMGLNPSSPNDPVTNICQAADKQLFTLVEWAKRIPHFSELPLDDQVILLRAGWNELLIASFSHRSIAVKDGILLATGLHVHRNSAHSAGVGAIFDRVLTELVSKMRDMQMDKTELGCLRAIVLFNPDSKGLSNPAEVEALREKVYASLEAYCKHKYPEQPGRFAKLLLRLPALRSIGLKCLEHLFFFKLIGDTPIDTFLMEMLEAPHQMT
Sequence of Fatty acid synthase (Homo sapiens) (P49327 whole entry, looked up): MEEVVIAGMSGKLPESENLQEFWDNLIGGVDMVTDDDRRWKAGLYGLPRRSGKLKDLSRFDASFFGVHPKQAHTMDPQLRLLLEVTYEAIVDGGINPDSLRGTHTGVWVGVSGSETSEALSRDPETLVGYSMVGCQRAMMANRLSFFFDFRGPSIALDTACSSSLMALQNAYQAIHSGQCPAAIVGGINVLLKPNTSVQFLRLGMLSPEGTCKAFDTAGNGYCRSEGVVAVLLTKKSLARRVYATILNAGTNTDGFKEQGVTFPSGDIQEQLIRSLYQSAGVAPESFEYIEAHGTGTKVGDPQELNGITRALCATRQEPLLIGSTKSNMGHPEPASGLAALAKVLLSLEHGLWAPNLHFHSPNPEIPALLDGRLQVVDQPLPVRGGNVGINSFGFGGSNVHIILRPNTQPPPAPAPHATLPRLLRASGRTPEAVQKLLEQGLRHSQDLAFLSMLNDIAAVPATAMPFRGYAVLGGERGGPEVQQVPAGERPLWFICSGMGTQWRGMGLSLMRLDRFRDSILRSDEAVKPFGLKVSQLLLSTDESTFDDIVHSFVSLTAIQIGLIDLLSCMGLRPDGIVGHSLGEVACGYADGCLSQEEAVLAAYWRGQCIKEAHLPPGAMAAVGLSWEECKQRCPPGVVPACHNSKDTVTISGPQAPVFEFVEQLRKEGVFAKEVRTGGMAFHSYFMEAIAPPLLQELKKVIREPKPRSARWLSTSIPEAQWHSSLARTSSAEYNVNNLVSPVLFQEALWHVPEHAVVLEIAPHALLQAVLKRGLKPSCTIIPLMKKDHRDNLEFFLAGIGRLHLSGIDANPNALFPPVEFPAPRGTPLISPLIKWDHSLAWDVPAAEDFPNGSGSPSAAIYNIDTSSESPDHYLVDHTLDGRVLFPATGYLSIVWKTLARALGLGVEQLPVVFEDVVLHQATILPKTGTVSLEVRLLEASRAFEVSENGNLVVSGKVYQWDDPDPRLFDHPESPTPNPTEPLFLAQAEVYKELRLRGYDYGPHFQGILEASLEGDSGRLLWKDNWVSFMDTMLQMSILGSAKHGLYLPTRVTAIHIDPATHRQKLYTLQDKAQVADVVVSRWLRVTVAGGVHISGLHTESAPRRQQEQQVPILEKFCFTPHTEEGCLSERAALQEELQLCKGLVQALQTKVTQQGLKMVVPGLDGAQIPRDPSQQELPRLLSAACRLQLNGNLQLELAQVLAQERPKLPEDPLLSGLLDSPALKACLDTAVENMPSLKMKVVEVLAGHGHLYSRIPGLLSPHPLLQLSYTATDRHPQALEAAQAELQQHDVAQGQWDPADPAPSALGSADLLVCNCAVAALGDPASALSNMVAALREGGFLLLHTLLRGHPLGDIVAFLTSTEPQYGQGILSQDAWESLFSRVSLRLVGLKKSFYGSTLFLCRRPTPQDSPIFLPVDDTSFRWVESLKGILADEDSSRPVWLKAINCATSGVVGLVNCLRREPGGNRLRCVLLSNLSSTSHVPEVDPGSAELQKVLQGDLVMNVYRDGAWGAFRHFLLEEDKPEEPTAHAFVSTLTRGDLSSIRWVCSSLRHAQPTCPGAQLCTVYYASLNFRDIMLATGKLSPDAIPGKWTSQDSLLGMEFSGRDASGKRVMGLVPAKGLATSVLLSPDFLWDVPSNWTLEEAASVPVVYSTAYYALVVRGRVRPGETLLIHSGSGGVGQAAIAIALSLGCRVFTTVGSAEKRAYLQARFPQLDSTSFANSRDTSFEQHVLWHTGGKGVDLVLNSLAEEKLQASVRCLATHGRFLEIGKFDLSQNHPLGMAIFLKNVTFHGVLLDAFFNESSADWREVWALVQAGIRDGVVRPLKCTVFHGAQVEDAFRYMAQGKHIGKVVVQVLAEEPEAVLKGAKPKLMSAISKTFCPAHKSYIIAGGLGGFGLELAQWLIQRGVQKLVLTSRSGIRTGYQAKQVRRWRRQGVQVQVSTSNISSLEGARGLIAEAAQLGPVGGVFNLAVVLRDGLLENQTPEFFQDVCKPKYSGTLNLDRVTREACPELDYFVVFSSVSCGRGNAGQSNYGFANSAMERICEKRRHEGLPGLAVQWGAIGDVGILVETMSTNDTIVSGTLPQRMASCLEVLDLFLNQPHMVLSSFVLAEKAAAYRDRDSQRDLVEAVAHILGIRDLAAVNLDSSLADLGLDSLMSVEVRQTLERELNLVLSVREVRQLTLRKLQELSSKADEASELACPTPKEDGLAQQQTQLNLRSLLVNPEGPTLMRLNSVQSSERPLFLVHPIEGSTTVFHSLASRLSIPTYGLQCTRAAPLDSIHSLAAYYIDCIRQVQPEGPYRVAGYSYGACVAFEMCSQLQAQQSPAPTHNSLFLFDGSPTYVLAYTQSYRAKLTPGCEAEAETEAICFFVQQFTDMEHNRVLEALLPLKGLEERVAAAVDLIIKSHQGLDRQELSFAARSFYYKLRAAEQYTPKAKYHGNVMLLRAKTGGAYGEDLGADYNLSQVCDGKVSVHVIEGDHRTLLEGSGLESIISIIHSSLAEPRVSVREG
Sequence of Peroxisome proliferator-activated receptor gamma (Homo sapiens) (P37231 whole entry, looked up, the tested form may be a part): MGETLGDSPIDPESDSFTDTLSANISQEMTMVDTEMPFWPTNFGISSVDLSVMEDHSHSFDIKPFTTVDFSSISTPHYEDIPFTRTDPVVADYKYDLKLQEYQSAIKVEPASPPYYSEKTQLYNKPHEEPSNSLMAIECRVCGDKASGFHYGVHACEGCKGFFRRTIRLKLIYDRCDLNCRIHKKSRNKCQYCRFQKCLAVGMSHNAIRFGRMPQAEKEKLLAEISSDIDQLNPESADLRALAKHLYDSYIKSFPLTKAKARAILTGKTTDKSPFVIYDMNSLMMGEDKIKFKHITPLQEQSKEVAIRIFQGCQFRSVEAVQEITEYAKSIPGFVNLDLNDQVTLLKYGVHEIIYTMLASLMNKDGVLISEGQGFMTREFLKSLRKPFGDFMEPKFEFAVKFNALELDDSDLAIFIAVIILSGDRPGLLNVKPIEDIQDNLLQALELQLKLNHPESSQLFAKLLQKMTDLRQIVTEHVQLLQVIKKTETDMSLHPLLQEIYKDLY

Turning to `CCCCOCCOC(C)=O`, the compound was called inactive in assay [1] and in assay [2].

As for `COP(=O)(OC)O/C(=C\Cl)c1cc(Cl)c(Cl)cc1Cl`, the compound was classed as inactive in assay [3], in assay [1], in assay [2], in [4], in assay [5] and in assay [6].

Consider `CCC(=O)C(CC(C)N(C)C)(c1ccccc1)c1ccccc1` (configuration not stated), for which the compound was called inactive in [3], in [1], in assay [2], in assay [7], in assay [8] and in assay [9]. Moreover, the outcome in assay [10], in assay [11], in assay [12] and in [15] was inactive. The AC50 is 46.7 µM (active) in assay [13] and 55.3 µM (active) in assay [14].

Consider `CC(C)C1CCC(Cc2ccc(Cl)cc2)C1(O)Cn1cncn1` (configuration not stated), for which the result in assay [1] and in [2] was inactive.

Regarding `O=C(O)C(F)(F)C(F)(F)C(F)(F)C(F)(F)C(F)(F)C(F)(F)C(F)(F)C(F)(F)C(F)(F)C(F)(F)F`, the call in [3], in assay [1], in assay [2], in assay [7], in assay [8] and in assay [9] was inactive. Moreover, the compound was called inactive in assay [10], in [11], in [12], in assay [14] and in assay [15]. Moreover, the half-maximal activity concentration (AC50) in assay [13] was 69.1 µM (active).

Regarding `O=C(Cc1ccccc1)c1ccccc1`, the result in assay [3], in [16], in assay [4], in assay [17], in [18] and in assay [19] was inactive. The AC50 in assay [6] is 45.9 µM (active).

Take `CC(C)(C)CC(C)(C)c1ccc(O)cc1`: the concentration at half-maximal activity (AC50) in assay [3] was 11.2 µM (active); in assay [12], 2.44 µM (active); in [14] it was 81.5 µM (active). In addition, the call in [7], in assay [8], in assay [10], in [11], in [13] and in assay [15] was inactive.

Consider `Cn1sc(Cl)cc1=O`, for which the result in assay [3], in [1], in assay [2], in [7], in assay [8] and in [9] was inactive. In addition, the result in [10], in [11], in assay [12], in [13], in [14] and in assay [15] was inactive.

In the case of `ClCC(Cl)CCl`, the compound was classed as inactive in assay [3], in assay [7], in assay [8], in assay [9], in assay [10] and in assay [11]. For the same compound, the outcome in [12], in [13], in assay [14] and in assay [15] was inactive.

Take `CC1(C)CCC(Cc2ccc(Cl)cc2)C1(O)Cn1cncn1` (configuration not stated): the compound was called inactive in assay [3], in assay [1] and in assay [2]. For the same compound, the half-maximal activity concentration (AC50) is 0.143 µM (active) in assay [4] and 0.0359 µM (active) in assay [6].

As usually defined, the AC50 is the concentration giving half of the maximal activity seen.
